Assay results as given in PubChem BioAssay AID1259343 (VanderVen Lab, College of Veterinary Medicine, Cornell …, 2017).
In all, about 6,200 compounds went through this assay and about 2,900 (47%) were called active. Rule as the data show it: active = inhibition above about 50%; inactive = the rest. So high a share suggests a set chosen from earlier hits. The list shows a part of the results.

assay: Mycobacterium tuberculosis growth inhibition, primary screen (AID 1259343); settings: inhibition: at 10 µM, stronger effect = higher value; outcome: 10 uM

| Structure (SMILES) | inhibition |
| --- | --- |
| O=C(NCc1cccnc1-n1cccn1)C1CCCN(Cc2cccnc2)C1 (stereo not given) | -13.9% (inactive) |
| O=C1N(c2ccccc2)C(c2ccco2)C1(F)F (stereo not given) | 40.3% (inactive) |
| CN1CCN(c2ccc3nc(-c4c(N)c5c(F)cccc5[nH]c4=O)[nH]c3c2)CC1 | 30.7% (inactive) |
| COc1c(-c2coc3cc4c(cc3c2=O)CC(OC(C)=O)C(C)(C)O4)ccc2c1C=CC(C)(C)O2 (stereo not given) | 77.7% (active) |
| Cc1ccc(OCC(O)Cn2nnc3ccccc3c2=O)cc1 (stereo not given) | 35% (inactive) |
| Cc1cccc(C)c1OC1CCN(c2cncc(C(N)=O)n2)CC1 | 95.8% (active) |
| COc1ccc2cc(-c3[nH]ncc3CNC(C)Cc3cccs3)ccc2c1 (stereo not given) | 50.1% (active) |
| N#CC(C(=S)Nc1ccccc1)=C1NN=C2CCCCCN21 | 41.7% (inactive) |
| O=C(Nc1ccc(N2CCC(NCCC3=CCCCC3)CC2)cc1)c1ccc2c(c1)OCO2 | 47% (inactive) |
| CCCCC(CC)CNS(=O)(=O)c1cccc(F)c1 (stereo not given) | 45.9% (inactive) |
| COc1cc2c(cc1NC(=O)CC(C)=NNC=O)oc1ccccc12 | 95.5% (active) |
| Cc1ccc2c(CC(=O)NC(C)C3CC4CCC3C4)coc2c1 (stereo not given) | 12.9% (inactive) |
| O=C(Nc1ccc(F)cc1F)N1CCC(Cc2ccc(C(F)(F)F)cc2)CC1 | 62.3% (active) |
| COc1ccc(Cl)c2sc(N(CCCN(C)C)C(=O)Cc3ccccc3)nc12 | 69.2% (active) |
| O=S(=O)(CCN1CCc2ccccc2C1)Oc1ccc(Br)cc1 | 98.6% (active) |
| COC(=O)CCc1c(C)nn(-c2nc(C)c(C)c(=O)[nH]2)c1C | 101% (active) |
| CCCCNC(=S)NN=Cc1ccc(C)s1 | 71% (active) |
| CC(NC(=O)c1ccc([N+](=O)[O-])o1)C12CC3CC(CC(C3)C1)C2 (stereo not given) | 106% (active) |
| COc1ccc(Cl)cc1NC(=O)c1ccc2c(c1)OCCCO2 | 29.1% (inactive) |
| O=c1cc(CSc2cccc[n+]2[O-])c2c(ccc3ccccc32)o1 | 102% (active) |
| CN(CCCOc1ccccc1Cl)S(=O)(=O)NCc1ccccc1 | 56.2% (active) |
| Cc1nonc1OCCCNc1ccc([N+](=O)[O-])cc1 | 37.2% (inactive) |
| CC(=NNS(=O)(=O)c1ccc(Br)cc1)c1ccc(Cl)s1 | 29.9% (inactive) |

| Structure (SMILES) | inhibition |
| --- | --- |
| COc1cccc(C(=O)NC(C)C23CC4CC(CC(C4)C2)C3)c1 (stereo not given) | 62.8% (active) |
| CC1(C)CC(=O)C(Sc2ccc(Br)cc2)=C(O)C1 | 57.1% (active) |
| CN(Cc1ccc(Br)s1)C(=O)c1ccccc1O | 89.5% (active) |
| CN(CCC#N)c1ccc(C=NNC(N)=S)cc1 | 29.2% (inactive) |
| O=[N+]([O-])c1ccc(Oc2ccc([N+](=O)[O-])cc2)cc1 | 98.6% (active) |
| Cc1nc(CNS(=O)(=O)c2c(C)c(C)c(C)c(C)c2C)cs1 | 6.48% (inactive) |
| CNS(=O)(=O)Cc1ccc(CNc2ccc(C(F)(F)F)cn2)cc1 | 50.3% (active) |
| COc1ccc2cc(C=C3COc4ccccc4C3=O)ccc2c1 | -0.42% (inactive) |
| CCOC(=O)C(C#N)=Cc1cn(CCC#N)nc1-c1ccc(Br)cc1 | -13.1% (inactive) |
| Cc1cccn2c(NC(C)(C)CC(C)(C)C)c(-c3cccc(OC(=O)c4cccc5ccccc45)c3)nc12 | 9.87% (inactive) |
| O=S(=O)(Nc1ccc(C(F)(F)F)cc1)c1cccc(Cl)c1 | 22.9% (inactive) |
| O=C(O)c1cc(-c2ccccc2F)nc2cc(-c3ccc(Cl)cc3)nn12 | 88.1% (active) |
| COc1ccccc1OCc1coc(-c2ccc(C)cc2C)n1 | 40.9% (inactive) |
| O=c1c(NCCc2ccccc2)nccn1-c1ccccc1 | 23.1% (inactive) |
| COc1ccc(C2CCCN2C2=NCc3cnn(C(C)(C)C)c3N2)cc1 (stereo not given) | 10% (inactive) |
| CCCN(C)C(=O)c1ccc2c(c1)C(=O)N(c1ccc(OCC)cc1)C2=O | 21.7% (inactive) |
| CCOC(=O)c1c(C)nn(-c2ccc(C(=O)NC3CCC(C)CC3)cc2)c1C (stereo not given) | 38.6% (inactive) |
| CC(=NNC(=S)NC(C)C)c1ccc2c(c1)Nc1ccccc1S2 | 20.4% (inactive) |
| O=C(Nc1cccc(-c2cccc(Cl)c2)c1)C1CCN(C2CCOCC2)CC1 | 88.7% (active) |
| FCCCN1CCc2onc(-c3ccc(-c4ccccc4)cc3)c2C1 | 38.4% (inactive) |
| Cc1ccc(S(=O)(=O)NCC2COc3ccccc3C2)cc1F (stereo not given) | -9.55% (inactive) |
| COc1ccc(CNC(=O)c2ccc(-c3cccc(Cl)c3)s2)cc1 | 54.9% (active) |
| Cc1nc(SCc2nc3ccccc3o2)c2ccccc2n1 | 51.7% (active) |

| Structure (SMILES) | inhibition |
| --- | --- |
| CCOC(=O)C1CSC(Cc2ccc(OCc3ccc([N+](=O)[O-])cc3)cc2)N1 (stereo not given) | 66% (active) |
| CCc1ccc(CN(C)C(=O)c2cc(COc3ccc(-n4cncn4)cc3)on2)cc1 | 36.7% (inactive) |
| CCc1cc(=O)[nH]c(-n2nc(C)cc2NC(=O)c2ccccc2)n1 | 102% (active) |
| O=C(CNC(=O)c1cccc(F)c1)N=Nc1c(O)n(CCc2ccccc2)c2ccccc12 | -16.1% (inactive) |
| O=C(c1ccc(N2CCCCC2)c([N+](=O)[O-])c1)N1CCc2ccccc21 | 23.8% (inactive) |
| CC(C)c1ccc(C(C)NC(=O)c2cccn2C)cc1 (stereo not given) | 79% (active) |
| CCCc1cc(NCC2CCCO2)n2nc(C)c(-c3ccccc3)c2n1 (stereo not given) | 39.6% (inactive) |
| CCN(CC)c1cc(C)nc(Nc2ccc(NC(=O)c3cccc4ccccc34)cc2)n1 | 93.6% (active) |
| O=C(OCC(=O)N1CCCC1)c1ccc([N+](=O)[O-])o1 | 39% (inactive) |
| COc1ccc(-c2noc(CSc3nnnn3C3CCCC3)n2)cc1 | 41% (inactive) |
| CC1CCc2nc(NC(=O)C3CCN(c4ncccn4)CC3)sc2C1 (stereo not given) | 90.3% (active) |
| COc1cc(C)ccc1S(=O)(=O)NC(=O)C1(C)CCN1C(=O)Cc1ccc(Cl)cc1Cl (stereo not given) | 47.9% (inactive) |
| COc1ccc(F)c(-c2cc(C(=O)NC3CC3)ccn2)c1 | 82.8% (active) |
| COC(=O)c1ccc(CN(Cc2cccc(OC)c2OC)C2CC2)o1 | 83.8% (active) |
| CCCSc1nnc2c(n1)OC=Nc1ccc(Br)cc1-2 | 87.8% (active) |
| CC(C)c1ccc(NC(=O)C2CCS(=O)(=O)C2)cc1 (stereo not given) | 75.6% (active) |
| O=C(NCC(F)(F)F)c1cc(-c2ccc(Cl)cc2)n[nH]1 | 72.2% (active) |
| Cc1ccn2c(=O)nc(SCc3ccc(F)cc3)nc2c1 | 1.46% (inactive) |
| CCCC[P+](CCCC)(CCCC)Cc1ccc(NC(=O)[C@@H](Cc2ccc3ccccc3c2)NC(=NC2CCCCC2)NC2CCCCC2)cc1 | 95.8% (active) |
| CCCC(C)c1nnc(NC(=O)c2cnc(-c3ccccn3)nc2)s1 (stereo not given) | -2.11% (inactive) |
| CN(Cc1cnn(-c2ccc(F)cc2)c1)c1nncc(-c2ccccc2)n1 | inactive |
| CCN(CC)c1ncnc2c1cnn2Cc1ccc(Cl)cc1 | 34.4% (inactive) |
| CCCCNC(=S)NN=Cc1cccs1 | 103% (active) |

| Structure (SMILES) | inhibition |
| --- | --- |
| Clc1ccc(C2CN(Cc3cc(-c4cccnc4)no3)CCO2)cc1 (stereo not given) | 6.33% (inactive) |
| S=P(NN=C1CCSC1)(c1ccccc1)c1ccccc1 | 62.1% (active) |
| CC1CC1c1ccc(CCC(=O)Nc2ccccn2)o1 (stereo not given) | 48.8% (inactive) |
| COc1ccccc1C=CC(=O)c1ccc(Cl)cc1 | 46.9% (inactive) |
| C=CCc1c(C)nc2c(-c3cccc(Cl)c3)c(C)[nH]n2c1=O | 99.8% (active) |
| CN(C)c1ccc(CNC(=O)c2ccc3c(c2)CCCC3)cc1 | -5.89% (inactive) |
| COc1cc(C(=O)Nc2cc(C3CC3)nn2-c2nc(C)cc(=O)[nH]2)cc(OC)c1OC | 101% (active) |
| O=C(CCl)N1CCN(Cc2cccc3ccccc23)CC1 | 71.9% (active) |
| Cc1ccc(-c2noc(CN3CCCc4ccccc43)n2)cc1 | 101% (active) |
| Oc1[nH]c2c(Cl)cc(Cl)cc2c1N=Nc1nc2ccccc2o1 | 101% (active) |
| CC(C)(C)c1ccc(C(=O)N2CCC2(C)C(=O)Nc2cccc3c2CCCC3)cc1 (stereo not given) | 0.45% (inactive) |
| O=S(=O)(Nc1cc2c(cc1Cl)OCO2)c1ccc(Cl)s1 | 101% (active) |
| O=c1ccc2ccc(OS(=O)(=O)c3cccs3)cc2o1 | 90.5% (active) |
| Cc1cc(N)n(-c2nc3c(cnn3-c3ccccc3)c(=O)[nH]2)n1 | 5.14% (inactive) |
| Cc1[nH]c2ccccc2c1N=Nc1ccc(SC(F)F)cc1 | 58.3% (active) |
| CCN(C)c1cc(N2CCN(Cc3cc4ccccc4n3C)CC2)ncn1 | 49.3% (inactive) |
| c1csc(Cn2nnnc2Sc2ncnc3sccc23)c1 | -23.8% (inactive) |
| O=C(NS(=O)(=O)c1ccccc1F)c1ccc2c(c1)OCO2 | 98.4% (active) |
| CC1(C)CC(=O)C(C(=O)Nc2sc3ccccc3c2Cl)C(=O)C1 | 98.3% (active) |
| CN(Cc1nc2ccccc2s1)C(=O)CCc1nnc(CCc2c[nH]c3ccccc23)o1 | 22.7% (inactive) |
| CCOc1ccc2cc(C(=O)C(C#N)C(=O)c3ccsc3)[nH]c2c1 (stereo not given) | 12.1% (inactive) |
